Laboratory results published in the supplement of paper PMC6555819.

Legend:
Assay in all cases: PBM binding z-score (relative to random genomic background probes); higher = stronger binding; sequences stand for … in GC…GCGATTGACAGCGTAGAATGAAGG
[1] = test system: FXR:RXRa (NR concentration 270 nM, RXRa partner concentration 90 nM)
Method in brief: (§1)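 Regression normalization was applied to scanned fluorescence from custom Agilent 4×180K protein-binding microarrays. Before scanning, arrays were incubated 1 h with ligand-free nuclear receptor dimers, and binding was detected with antibodies against each partner (one per run). Binding z-scores use the random background probes as reference.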

[2] = test system: LXRa:RXRa (NR concentration 270 nM, RXRa partner concentration 90 nM)
Method in brief: as §1

[3] = test system: LXRa homodimer (NR concentration 270 nM)
Method in brief: as §1

[4] = test system: LXRb:RXRa (NR concentration 270 nM, RXRa partner concentration 90 nM)
Method in brief: as §1

[5] = test system: LXRb homodimer (NR concentration 270 nM)
Method in brief: as §1

[6] = test system: PPARa:RXRa (NR concentration 270 nM, RXRa partner concentration 90 nM)
Method in brief: as §1

[7] = test system: PPARg:RXRa (NR concentration 180 nM, RXRa partner concentration 90 nM)
Method in brief: as §1

[8] = test system: PPARg:RXRa 270nM:90nM, anti-RXR (NR concentration 270 nM, RXRa partner concentration 90 nM)
Method in brief: as §1

[9] = test system: PPARg:RXRa 30nM:10nM, anti-RXR (NR concentration 30 nM, RXRa partner concentration 10 nM)
Method in brief: as §1

[10] = test system: PPARg:RXRa 90nM:30nM, anti-RXR (NR concentration 90 nM, RXRa partner concentration 30 nM)
Method in brief: as §1

[11] = test system: PPARg:RXRa DBDmut IVT, anti-RXR (DBD mutation: RXRa K156A/R161A, NR concentration 270 nM, RXRa partner concentration 90 nM)
Method in brief: as §1

[12] = test system: PPARg:RXRa IVT, anti-PPARg (NR concentration 270 nM, RXRa partner concentration 90 nM)
Method in brief: as §1

[13] = test system: PPARg DBDmut:RXRa IVT, anti-PPARg (DBD mutation: PPARg1 K132A/R137A, NR concentration 270 nM, RXRa partner concentration 90 nM)
Method in brief: as §1

[14] = test system: PPARg DBDmut IVT, anti-PPARg (DBD mutation: PPARg1 K132A/R137A, NR concentration 270 nM)
Method in brief: as §1

[15] = test system: PPARg homodimer (NR concentration 180 nM)
Method in brief: as §1

[16] = test system: PXR:RXRa (NR concentration 270 nM, RXRa partner concentration 90 nM)
Method in brief: as §1

[17] = test system: PXR homodimer (NR concentration 270 nM)
Method in brief: as §1

[18] = test system: RARa:RXR (NR concentration 270 nM, RXRa partner concentration 90 nM)
Method in brief: as §1

[19] = test system: RARa homodimer (NR concentration 270 nM)
Method in brief: as §1

[20] = test system: RARb:RXRa (NR concentration 270 nM, RXRa partner concentration 90 nM)
Method in brief: as §1

Row | Sequence | PBM binding z-score [1] | PBM binding z-score [2] | PBM binding z-score [3] | PBM binding z-score [4] | PBM binding z-score [5] | PBM binding z-score [6] | PBM binding z-score [7] | PBM binding z-score [8] | PBM binding z-score [9] | PBM binding z-score [10] | PBM binding z-score [11] | PBM binding z-score [12] | PBM binding z-score [13] | PBM binding z-score [14] | PBM binding z-score [15] | PBM binding z-score [16] | PBM binding z-score [17] | PBM binding z-score [18] | PBM binding z-score [19] | PBM binding z-score [20]
1 | CCTAGCAGGCCAATCTGGGTTACTCAAGGCTTGA | 0.0367 | -0.0703 | -0.681 | -0.364 | -1.09 | 1.18 | 0.194 | 0.0942 | -1.01 | -0.507 | 3.14 | 3.29 | -0.813 | -1.24 | -0.705 | -0.391 | -0.895 | -0.308 | -0.89 | 0.268
2 | ACTAGTTGGTCAGCTGAGGTCACATACAATTCGG | 2.13 | 2.95 | 2.7 | 3.37 | 0.543 | 3.41 | 1.77 | 1.98 | 0.658 | 1.17 | 1.59 | 2.44 | 0.89 | 0.482 | 2.09 | 5.26 | 1.85 | 4.17 | 0.305 | 3.4
3 | TGAATGAGGTTAAAGATCAGGGCACGTGGCGTCG | 2.95 | 2.69 | 0.0826 | 1.81 | 0.456 | 4.53 | 5.69 | 6.11 | 4.67 | 6.24 | 2.37 | 3.82 | 1.31 | 1.27 | 0.587 | 2.32 | 0.062 | 3.3 | 0.14 | 2.41
4 | CCTCGGAGGACAGAAGATCAGAGCTGTCCGCTTT | -0.222 | -0.485 | -0.602 | -0.91 | -1.2 | -0.456 | -0.0907 | -0.214 | -0.616 | -0.38 | -0.304 | -0.633 | -2.13 | -1.48 | -0.0483 | -0.636 | -0.786 | -0.512 | -0.276 | 0.386
5 | TCTTGTAGATCAATAGTGGTTAAGAAAGTGCGCT | 0.499 | 0.37 | -0.000472 | 0.00968 | 0.297 | 0.451 | -0.385 | 1.4 | 2.83 | 2.06 | 1.98 | 0.303 | 0.28 | 1.33 | 0.545 | 0.46 | 0.364 | 0.481 | 0.947 | 0.0691
6 | CCTACTGGGCCACGAAAAGTCATTGATTCAGTGA | -0.198 | -0.0823 | -0.286 | -0.375 | -0.772 | 0.98 | 1.63 | 1.67 | 0.153 | 0.689 | 5.95 | 5.51 | -0.0211 | -0.417 | 0.0392 | -0.419 | -0.579 | -0.211 | -0.346 | 0.629
7 | ACTAGCAGGCCAAGTTTGGGTCGCTCAAACAAAG | -0.398 | -0.635 | -0.922 | -0.551 | -0.759 | -0.185 | -0.746 | -0.638 | -1.08 | -1.15 | 0.683 | 0.332 | -0.842 | -0.527 | -0.566 | -0.33 | -0.606 | -0.147 | -1.09 | 0.491
